Source: PubChem BioAssay
Entries with a potency or affinity are not part of this list. The source made the active and inactive calls. No cut-off is given here; in the data, nearly all actives have IC50 up to about 0.98 µM.

These compounds were tested against Calcium-dependent protein kinase 1 (Plasmodium falciparum (isolate 3D7)) (UniProt P62344) (assay: PfCDPK1 kinase inhibitors, biochemical, TCAMS library (AID 1159585;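 note: inhibitors leave more ATP so luminescence rises with inhibition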)). Details: recombinant PfCDPK1, Kinase-Glo ATP depletion luminescence.
Sequence of Calcium-dependent protein kinase 1 (Plasmodium falciparum (isolate 3D7)) (P62344 whole entry, looked up): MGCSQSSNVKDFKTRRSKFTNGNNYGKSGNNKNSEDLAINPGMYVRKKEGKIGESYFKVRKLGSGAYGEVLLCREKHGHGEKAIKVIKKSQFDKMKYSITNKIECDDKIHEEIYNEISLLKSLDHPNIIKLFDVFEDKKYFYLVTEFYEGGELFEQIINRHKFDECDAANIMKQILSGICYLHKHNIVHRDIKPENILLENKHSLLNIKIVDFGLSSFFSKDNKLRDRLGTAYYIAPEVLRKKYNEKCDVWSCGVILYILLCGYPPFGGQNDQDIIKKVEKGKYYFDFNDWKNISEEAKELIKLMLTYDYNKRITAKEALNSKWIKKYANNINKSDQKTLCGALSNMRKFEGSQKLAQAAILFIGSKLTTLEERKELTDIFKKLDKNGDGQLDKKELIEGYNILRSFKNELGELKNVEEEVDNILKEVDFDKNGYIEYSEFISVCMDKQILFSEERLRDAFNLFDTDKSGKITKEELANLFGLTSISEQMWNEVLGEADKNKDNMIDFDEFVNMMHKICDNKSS

outcome, inactive:
CCS(=O)(=O)c1ccc(OC)c(Nc2nccc(-c3c(-c4cccc(NC(=O)c5c(F)cccc5F)c4)nn4ncccc34)n2)c1, COc1ccc(NC(=O)c2ccc(-c3cccc(OCc4ccccc4)c3)cc2)cc1N1CCN(C)CC1, Brc1ccsc1-c1nc(NC2CCN(Cc3ccccc3)CC2)no1, Cc1nc2ccccc2n1C1C[C@H]2CC[C@@H](C1)N2CCC1(c2ccccc2)CCN(C(=O)Nc2ccc(C(F)(F)F)cc2)CC1 (stereo partly drawn), O=c1c2cccnc2sn1-c1ccccc1, CCCCNC(=O)C1CCCN(C(=O)c2ccc(O)c(-c3ccc(Cl)c(Cl)c3)c2)C1 (stereo not drawn), CCc1cc(-c2n[nH]c(C(F)(F)F)c2-c2ccccc2)c(O)cc1OC, O=C(O)c1ccc(-c2cnc3ccc(NC4CCC(O)CC4)nn23)cc1 (stereo not drawn)
